Reference: PubChem BioAssay (NCI)
The panel holds about 83,000 compounds, 20% with a hit somewhere; the sample as a whole holds those more often.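 Treatment: one concentration, 48 hours, 96-well format. Scoring: percent growth, with anything below 10 considered active.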 Unmarked numbers belong to inactive results. Calls of active or inactive are those of the source.

Tested on: CAKI-1 renal
Test: NCI-60 one-dose screen, 48 h (100 = growth as untreated, 0 = no growth, -100 = all killed)
Settings: 10 µM

| Structure (SMILES) | growth |
| --- | --- |
| COc1cc2cc(C(=O)N3C[C@@H](CCl)c4c3cc(OC(=O)N3CCN(C)[C@@H]5CSSC[C@@H]53)c3ccccc43)[nH]c2c(OC)c1OC | -0.707% (active) |
| C#CC[Se]C(=O)c1ccc2n[se]nc2c1 | 71.3% |
| O=C(/C=C/c1ccc(Cl)cc1Cl)c1nc2ccccc2n1Cc1ccc(F)cc1 | 53.3% |
| COc1cc2cc(C(=O)N3C[C@@H](CCl)c4c3cc(OC(=O)N3CCN(C)[C@@H]5CSSC[C@H]53)c3ccccc43)[nH]c2c(OC)c1OC | -9.91% (active) |
| CC12OOC(C)(OO1)C2CCC(=O)OCCNc1ccnc2cc(Cl)ccc12 (stereo unspecified) | -79.4% (active) |
| CC(C)N=C([Se])NC(=O)c1cccs1 | 31.1% |
| Cc1ccc2[nH]c(=S)n(-c3ccc(F)cc3)c(=O)c2c1 | 97.3% |
| CC12CCC3(CCC(=O)NCCCNc4ccnc5cc(Cl)ccc45)[C@@](C)(OO[C@]3(C)O1)O2 | -25% (active) |
| CC[C@]12C=CCN3CC[C@@]4(c5ccc(OC)cc5N(C)[C@H]4[C@@](O)(C(=O)OC)[C@@H]1OC(=O)CCCC[P+](C1CCCCC1)(C1CCCCC1)C1CCCCC1)[C@@H]32 | -24.1% (active) |
| CC(=O)Oc1ccccc1C(=O)[Se]C(=NC(C)C)NC(C)C | -98.5% (active) |
| COCCOCCOCCOc1ccc(-n2cc(CCCN(CCNc3ccnc4cc(Cl)ccc34)C(=O)CCC(=O)O[C@@H]3O[C@@H]4OC5(C)CC[C@H]6[C@H](C)CC[C@@H]([C@H]3C)[C@@]46OO5)nn2)cc1 | 39.7% |
